From the supplement of paper PMC10503962

These compounds were tested on Trichuris muris adult worms (assay: mean motility score (Paragon pixel variance) of adult worms (arbitrary units); higher = more motile worms, i.e. less anthelmintic effect; extreme values may be limits of the assay). Details: 100 µM; 24 h.
How it was run: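 Single adult Trichuris muris worms, collected from infected NOD SCID mice, were placed in 96-well plates with 100 μL RPMI-1640 plus antibiotics and drug at 100 μM (1% v/v DMSO), then kept at 37°C and 5% CO2 for 24 h. Plates were filmed on an automated phenotyping platform (200 frames, 100 ms apart). Motility score came from Paragon pixel-variance analysis, averaged across replicate wells. Each drug had three worms in three wells, run on three separate occasions, with vehicle and positive controls.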

Row | SMILES | mean motility score
1 | COc1ccc2[nH]cc(CCNC(C)=O)c2c1 [melatonin] | 4410
2 | CN1CCN(CCOc2cc(OC3CCOCC3)c3c(Nc4c(Cl)ccc5c4OCO5)ncnc3c2)CC1 [saracatinib] | 1640
3 | Oc1nc2ccccc2n1C1CCN(CCCC(c2ccc(F)cc2)c2ccc(F)cc2)CC1 [pimozide] | 0
4 | Cn1cnc2c1c(=O)[nH]c(=O)n2C [theobromine] | 859
5 | O=C1c2c(O)ccc(O)c2C(=O)c2c(NCCNCCO)ccc(NCCNCCO)c21 [mitoxantrone] | 1350
6 | Cc1oncc1C(=O)Nc1ccc(C(F)(F)F)cc1 [leflunomide] | 2250
7 | CNC1(C)[C@H]2CC[C@H](C2)C1(C)C.Cl (stereo partly drawn) [mecamylamine hydrochloride] | 3150
8 | CC1=NS(=O)(=O)c2cc(Cl)ccc2N1 [diazoxide] | 3260
9 | Nc1ccc(C(=O)O)c(O)c1 [aminosalicylic acid] | 4450
10 | O=C(c1ccccc1)c1ccc2n1CCC2C(=O)O (stereo not drawn) [ketorolac] | 2460
11 | CO[C@@]1(NC(=O)CSCC#N)C(=O)N2C(C(=O)[O-])=C(CSc3nnnn3C)CS[C@@H]21.[Na+] [cefmetazole sodium] | 2040
12 | Cc1ccc(NC(=O)c2ccc(CN3CCN(C)CC3)cc2)cc1Nc1nccc(-c2cccnc2)n1 [imatinib] | 3600
13 | COc1cc(C(=O)NS(=O)(=O)c2ccccc2C)ccc1Cc1cn(C)c2ccc(NC(=O)OC3CCCC3)cc12 [zafirlukast] | 0
14 | CN(C)CC/C=C1/c2ccccc2Sc2ccc(Cl)cc21 [chlorprothixene] | 5
15 | Nc1ccn([C@H]2CC[C@@H](CO)O2)c(=O)n1 [zalcitabine] | 3920
16 | Nc1ncn([C@@H]2O[C@H](CO)[C@@H](O)[C@H]2O)c(=O)n1 [azacitidine] | 4300
17 | N[C@@H]1CONC1=O [cycloserine] | 3930
18 | CC(C)(C)NC(=O)[C@H]1CC[C@H]2[C@@H]3CC[C@H]4NC(=O)C=C[C@]4(C)[C@H]3CC[C@]12C [finasteride] | 2080
19 | NC(=O)N1c2ccccc2C=Cc2ccccc21 [carbamazepine] | 3020

Row | SMILES | mean motility score
20 | CC(C)(C)c1nc(-c2cccc(NS(=O)(=O)c3c(F)cccc3F)c2F)c(-c2ccnc(N)n2)s1 [dabrafenib] | 6
21 | COc1ccc([C@@H]2Sc3ccccc3N(CCN(C)C)C(=O)[C@@H]2OC(C)=O)cc1 [diltiazem] | 2070
22 | Cc1cc(C2CCCCC2)n(O)c(=O)c1 [ciclopirox] | 3190
23 | CNCc1ccc(-c2[nH]c3cc(F)cc4c3c2CCNC4=O)cc1 [rucaparib] | 1130
24 | CN(C)C/C=C/C(=O)Nc1cc2c(Nc3ccc(F)c(Cl)c3)ncnc2cc1O[C@H]1CCOC1 [afatinib] | 0
25 | CCN(CC)CCNC(=O)c1cc(Cl)c(N)cc1OC [metoclopramide] | 3210
26 | CS(=O)(=O)CCNCc1ccc(-c2ccc3ncnc(Nc4ccc(OCc5cccc(F)c5)c(Cl)c4)c3c2)o1 [lapatinib] | 999
27 | CC(=O)OC[C@H]1O[C@@H](n2ncc(=O)[nH]c2=O)[C@H](OC(C)=O)[C@@H]1OC(C)=O [azaribine] | 3970
28 | NC(=O)OCC(COC(N)=O)c1ccccc1 [felbamate] | 5470
29 | Cc1ccc(N(C=C2NCCN2)c2cccc(O)c2)cc1 [phentolamine] | 2960
30 | Nc1ncnc2c1ncn2[C@@H]1O[C@H](CO)[C@@H](O)[C@H]1O [adenosine] | 3520
31 | N[C@@H](CO)C(=O)O [serine] | 2250
32 | CC(C)c1ccc2oc3nc(N)c(C(=O)O)cc3c(=O)c2c1 [amlexanox] | 1570
33 | Cc1ccc(C)c(OCCCC(C)(C)C(=O)O)c1 [gemfibrozil] | 3280
34 | Cc1ccc(-c2ncc(Cl)cc2-c2ccc(S(C)(=O)=O)cc2)cn1 [etoricoxib] | 3660
35 | O=C1CCc2ccc(OCCCCN3CCN(c4cccc(Cl)c4Cl)CC3)cc2N1 [aripiprazole] | 3030
36 | C[C@H]1O[C@@H](n2cc(F)c(=O)[nH]c2=O)[C@H](O)[C@@H]1O [doxifluridine] | 2010
37 | COc1cc2ncnc(Nc3ccc(F)c(Cl)c3)c2cc1OCCCN1CCOCC1 [gefitinib] | 1080
38 | O=C(O)/C=C/C(=O)O.OCCOCCN1CCN(C2=Nc3ccccc3Sc3ccccc32)CC1.OCCOCCN1CCN(C2=Nc3ccccc3Sc3ccccc32)CC1 [quetiapine fumarate] | 3120
